MEKK3 PB1 HTS = modulators of MEKK3-MEK5 PB1 binding, primary screen, biochemical, wildtype MEKK3, multiplex bead flow cytometry, Alexa488-MEK5; Mitogen-activated protein kinase kinase kinase 3 (Homo sapiens), Q99759; bead-based flow cytometry, Alexa488-MEK5 binding to MEKK3; actives lie on both sides; 0 = blocked by unlabeled MEK5, 100 = vehicle; binding response (% of control), % at 10 µM; 1.4% of 290,000 active;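 active = binding response more than 3 SD above or below the average of its plate-row segment, actives on both sides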;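 also: Alexa488 bead fluorescence after subtracting the streptavidin-only scavenger bead signal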
MEKK2 mut-MEK5 = MEK5 binding signal on mutant MEKK2 PB1, primary screen, biochemical, multiplex bead flow cytometry, Alexa488-MEK5 | Alexa488-MEK5 binding to MEKK2 mutant | percent response, % at 10 µM | 0.35% of 290,000 active | AID 1530, 2009; in the data active = percent response above about 24%, passing the limit was not always enough
CHT PAM = CHT positive allosteric modulators, primary screen, cell-based, membrane potential dye, choline EC20 | B-score at 10 µM | CHT-expressing cells; hits give high values; LV-AA mutant CHT in HEK293 cells | High affinity choline transporter 1 (Homo sapiens), Q9GZV3 | 0.49% of 310,000 active;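 active = initial fluorescence not abnormally high and integrated response B-score, plate-corrected, over 3 SD above library mean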
Target sequence (Q9GZV3 whole entry, looked up): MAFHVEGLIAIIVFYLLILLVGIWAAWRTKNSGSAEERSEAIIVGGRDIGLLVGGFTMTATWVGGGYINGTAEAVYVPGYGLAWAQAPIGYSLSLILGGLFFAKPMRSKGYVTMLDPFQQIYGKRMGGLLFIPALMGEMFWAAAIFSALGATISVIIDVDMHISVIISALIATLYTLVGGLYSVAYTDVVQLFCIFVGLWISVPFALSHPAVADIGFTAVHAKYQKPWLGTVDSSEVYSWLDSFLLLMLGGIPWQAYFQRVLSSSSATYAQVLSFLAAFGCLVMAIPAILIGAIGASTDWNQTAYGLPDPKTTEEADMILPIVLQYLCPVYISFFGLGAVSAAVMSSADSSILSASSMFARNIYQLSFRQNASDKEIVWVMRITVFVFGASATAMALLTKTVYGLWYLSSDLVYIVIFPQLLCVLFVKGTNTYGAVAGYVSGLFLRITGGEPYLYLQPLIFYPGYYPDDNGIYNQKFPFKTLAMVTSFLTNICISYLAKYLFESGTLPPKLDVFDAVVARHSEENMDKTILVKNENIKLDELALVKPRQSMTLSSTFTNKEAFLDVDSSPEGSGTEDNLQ
SUMO Mot1 rescue = yeast Mot1-301 growth rescue at high temperature, primary screen, SUMOylation pathway inhibitor project, S. cerevisiae, ATP luminescence, 38.5C; S. cerevisiae Mot1-301 growth rescue; percent above DMSO median, 100 means doubled; growth rescue, % at 18.8 µM; 1% of 320,000 active; AID 2716, 2010;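 active = every valid replicate shows activation above 250% relative to neutral control wells; inactive = the rest, any valid replicate at or below 250%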;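 also: OY570 slx delta 5 strain wells were the positive control but not used for scaling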
MEKK2wt PB1 HTS = modulators of MEK5 binding to wildtype MEKK2, primary screen, biochemical, multiplex bead flow cytometry, Alexa488-MEK5; Alexa488-MEK5 binding to MEKK2 WT; actives lie on both sides; binding response (% of control), % at 10 µM; 1.1% of 290,000 active; in the data active = binding response below about 67% or above about 130%
CHT block = inhibitors of human choline transporter CHT | High affinity choline transporter 1 (Homo sapiens), Q9GZV3 | 0.86% of 310,000 active | CHT-expressing cells, membrane potential dye, choline response; hits give low values | B-score at 10 µM;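 active = B-score over 3 SD under the library average, and starting fluorescence ratio not unusually high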;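 also: choline stimulus applied at its EC90 after an EC20 pre-addition; B-score computed on integrated fluorescence ratio after choline addition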
Mot1 SUMO dose = growth restoration of Mot1-301 yeast on galactose, dose response, SUMO pathway inhibitor project, whole organism, S. cerevisiae, ATP luminescence, cherry-picked samples | shares compounds with SUMO Mot1 rescue | S. cerevisiae Mot1-301 galactose growth, 24 h; -100 = growth of slx-deleted rescue strain | growth activity, percent, % at 42 µM | 2,300 tested, under 10 active | AID 493004, 2010;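 active = Signal drops as the depositor expects, and the fitted half-maximal dose is no more than ten times the top valid tested dose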;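 also: more negative values mean stronger growth rescue toward the control strain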
An asterisk follows results filed as active; i = inactive; x = no result shown; + = active, no number; [ ] = another dose, or the depositor's remark. An excerpt weighted towards active compounds, which were near 4.1% of everything screened.

SMILES	MEKK3 PB1 HTS	MEKK2 mut-MEK5	CHT PAM	SUMO Mot1 rescue	MEKK2wt PB1 HTS	CHT block	Mot1 SUMO dose
CSS(=O)(=O)c1cccc2cccnc12	102.0	14.0	i	-26.8	104.0	i	x
COc1ccc(/C=C2\SC(=S)N(CCCC(=O)Nc3cc(C)on3)C2=O)cc1OC	99.0	-8.0	i	+	88.0	i	-0.1
Cc1ccnc(NC(=O)CC(c2ccccc2)c2ccccc2)n1	100.0	-3.0	i	432.0*	96.0	i	0.6
Cc1ccc(S(=O)(=O)n2cccc2C)cc1	x	x	i	687.7*	x	i	0.2
CCCN1C(=O)c2ccccc2NC1c1ccc(Cl)cc1 (stereo not drawn)	104.0	5.0	i	-21.4	102.0	i	x
O=C(COc1cc2oc(=O)c3c(c2cc1Cl)CCCC3)NCC1CCC(C(=O)O)CC1 (stereo not drawn)	105.0	5.0	i	-18.6	109.0	i	x
Cc1cc(OC(C)C(=O)NC2CCN(Cc3ccccc3)CC2)c2c(C)cc(=O)oc2c1 (stereo not drawn)	103.0	9.0	i	1.5	123.0	i	x
COc1cccc(/C=C2/C(=O)NN(c3ccc(Br)cc3)C2=O)c1O	108.0	1.0	i	527.7*	109.0	-6.85*	0.4
COCC(=O)n1nc(-c2ccccc2)nc1NCc1ccc(N(C)C)cc1	109.0	2.0	i	862.2*	110.0	i	-0.1
O=C(NCCC(=O)N1CCC2(CC1)NCCc1[nH]cnc12)c1cccc(Cl)c1	103.0	3.0	i	-11.7	105.0	i	x
O=C(CCOc1ccccc1)Nc1ccccc1F	97.0	-1.0	i	-2.9	102.0	i	x
O=C(CNC(=O)OCc1ccccc1)Nc1ccc(F)cc1	x	x	x	-1.2	x	x	x
CS(=O)(=O)N(CC(=O)N1CCCCCC1)Cc1ccc(Cl)cc1	103.0	6.0	i	589.3*	108.0	i	0.0
O=S(=O)(c1ccc(C2CCCCC2)cc1)N1CCCC1	98.0	-2.0	i	621.2*	98.0	i	-0.4
Cc1ccc(NC(=S)N2CCN(Cc3ccc4c(c3)OCO4)CC2)c(C)c1	106.0	3.0	i	378.3*	108.0	i	0.1
COc1cc(C(=O)Nc2ccc3c(c2)OCCO3)ccc1-n1cnnn1	95.0	2.0	i	+	97.0	i	0.1
COc1ccc(N2CCN(C(=O)CSc3ccc([N+](=O)[O-])cc3)CC2)cc1	90.0	-3.0	i	518.1	87.0	i	x
CC[C@@H](C)C(NC(=O)OC(C)(C)C)c1cn([C@@H](CCC(=O)OC(C)(C)C)C(=O)N2CCN(C(=O)OC(C)(C)C)CC2)nn1 (stereo partly drawn)	98.0	2.0	i	-4.3	98.0	i	x
CCCc1nc2c(nnn2Cc2ccccc2F)c(=O)[nH]1	99.0	4.0	i	386.0*	93.0	i	-0.2
COc1c2ccoc2nc2c(OC)c(OC[C@@H](O)C(C)(C)O)ccc12	x	x	i	724.3*	x	i	-0.8
CC(=O)c1cn(CCOc2ccc(F)cc2)c2ccccc12	108.0	1.0	i	-14.2	108.0	i	x
Cc1ccc(Oc2ccccc2NC(=O)C2=COCCO2)cc1	x	x	i	415.6*	x	i	-0.3
O=C(c1cccc(F)c1)N1CCN(Cc2ccco2)CC1	101.0	-2.0	i	-8.4	96.0	i	x
Cc1cc(=O)oc(C)c1C(=O)OCC(=O)c1ccc(Cl)cc1	109.0	9.0	i	-9.2	105.0	i	x
COc1ccc(CCNC(=S)N2CCN(S(=O)(=O)c3ccccc3)CC2)cc1	x	x	i	-12.2	x	i	x
SMILES	MEKK3 PB1 HTS	MEKK2 mut-MEK5	CHT PAM	SUMO Mot1 rescue	MEKK2wt PB1 HTS	CHT block	Mot1 SUMO dose
O=C(CSc1nc(-c2ccccc2)cs1)Nc1ccccc1[N+](=O)[O-]	106.0	18.0	i	8.1	126.0	i	x
CCCc1ccc(C(=O)NNC(=O)c2ccc(Br)cc2)cc1	105.0	2.0	i	4.4	103.0	i	x
O=c1cnc2cc([N+](=O)[O-])ccc2[nH]1	91.0	-12.0	i	847.8*	76.0	i	0.3
CNS(=O)(=O)c1ccc(Cl)nc1	95.0	-2.0	i	4.6	97.0	i	x
O=C(CN1CCC(NC(=O)Nc2ccccc2-c2ccccc2)CC1)NCc1ccco1	105.0	7.0	i	-10.5	106.0	i	x
CN(C)/C(=N\S(=O)(=O)c1ccc(F)cc1)c1ccccc1	106.0	10.0	i	3.8	107.0	i	x
CCN(CC)S(=O)(=O)c1ccc(C(=O)NCCc2cc3c(OC)ccc(OC)c3[nH]c2=O)cc1	x	x	i	437.6*	x	i	-0.5
CCCCCCCCc1nc(SCC(C)=O)n[nH]1	89.0	-19.0	i	698.7*	92.0	i	-0.6
O=C(CSc1cccc[n+]1[O-])N1CCc2ccccc21	103.0	3.0	i	898.4*	106.0	i	-0.6
CCOC(=O)c1sc2ncn(C(CC)C(=O)OCC)c(=O)c2c1C (stereo not drawn)	66.0	-15.0	i	592.2*	83.0	i	0.0
O=C(CCCn1c(=O)c2ccccc2n(CC(=O)NCc2ccco2)c1=O)NCc1ccco1	98.0	5.0	i	-7.7	101.0	i	x
Cc1ccc(N(C(C)C(=O)O)S(=O)(=O)c2c(C)n[nH]c2C)cc1 (stereo not drawn)	101.0	3.0	i	530.7*	101.0	i	0.2
COc1cccc(N2CCN(C3CCCC(C)C3)CC2)c1 (stereo not drawn)	100.0	6.0	i	676.0*	105.0	i	0.3
Cc1cc(C)c(S(=O)(=O)NCC(c2cccnc2)N2CCN(Cc3ccccc3)CC2)c(C)c1 (stereo not drawn)	93.0	6.0	i	524.3*	108.0	i	0.0
CCCCOc1ccc(C(=O)Nc2ccc(N3CCN(C)CC3)cc2)cc1	105.0	14.0	i	+	114.0	i	0.3
COc1cc(CNCCN2CCOCC2)ccc1OCc1ccccc1Cl	107.0	18.0	i	452.7*	110.0	i	-0.3
O=C(Nc1ccccc1O)c1nc(Cl)ccc1Cl	103.0	-3.0	i	124.6	96.0	i	x

Assay outcomes: PubChem BioAssay, several laboratories
